From PubChem BioAssay
This is one part of the list. Inconclusive results are not listed. Calls of active or inactive are those of the source.

How the values were obtained:
PubChem AID 1714 = conditions: HEK293-KCC2 + bumetanide/ouabain, thallium flux FluoZin2; at 10 µM; stronger effect = higher value
[1] = thallium flux modulation in parental HEK cells, confirmation, counter-screen for KCC2 modulator project, cell-based, counterscreen 1 (AID 1716;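 active = thallium flux rate significantly above the same plate's solvent-only control wells, beyond their mean plus 3 SD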); conditions: HEK293 parental cells, thallium flux FluoZin2, ouabain; at 10 µM; baseline-ratio fluorescence slope, 10–20 s after thallium
[2] = molecular target: Solute carrier family 12 member 5 (Homo sapiens) (UniProt Q9H2X9); test: KCC2 inhibitors and activators, ouabain retest, confirmation, HEK-KCC2 cells (AID 1717;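 active = thallium flux slope beyond 3 SD from same-plate DMSO control mean in most replicates, usually higher, sometimes lower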;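 also: slope of initial-normalized fluorescence between seconds 10 and 20 after thallium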); conditions: HEK293-KCC2, thallium flux FluoZin2 fluorescence, at 10 µM, bidirectional: low = inhibitor, high = activator
[3] = molecular target: Solute carrier family 12 member 5 (Homo sapiens) (UniProt Q9H2X9); test: KCC2 modulators in sodium-free buffer, confirmation, cell-based, HEK293 KCC2, thallium flux, secondary assay (AID 1713;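 active = thallium flux slope above the same plate's solvent-only control mean plus 3 SD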); conditions: FluoZin2 fluorescence, at 10 µM, stronger effect = higher value
[4] = native HEK Tl+ uptake effects, second counter-screen – HEK cells, counterscreen 2, counter-screen for KCC2 modulator project, confirmation (AID 1718;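 active = thallium flux slope above the same plate's solvent-control mean plus 3 SD in both duplicate wells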;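 also: run without ouabain in cells lacking the KCC2 cotransporter; slope of fluorescence scaled to its starting value between 10 and 20 s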); conditions: HEK293 parental, thallium flux FluoZin-2 fluorescence slope; at 10 µM
[5] = molecular target: Solute carrier family 12 member 5 (Homo sapiens) (UniProt Q9H2X9); test: KCC2 modulators without ouabain present, confirmation, cell-based, HEK293 KCC2, thallium flux, FluoZin2, secondary assay 2 (AID 1715;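 active = thallium flux slope more than 3 SD above or below the plate's solvent-only control mean, mostly below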;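 also: raw slope with 0.1% DMSO as baseline and bumetanide as block control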); conditions: HEK293-KCC2, thallium flux FluoZin2 fluorescence; at 10 µM; actives lie on both sides; F/F0 rise rate, 10–20 s post-thallium
[6] = inhibitors of TNFa-induced NFkB p65 translocation, primary screen, imaging, HUVEC, MLSMR starter and 10KST1 sets (AID 438;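 active = inhibition above 20% together with a positive visual image hit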;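 also: compound added about 3h40 before a 20 min TNFalpha stimulation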;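 as to inhibition: signal is the nuclear over cytoplasmic p65 intensity ratio per well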); conditions: HUVEC TNFa-induced p65 nuclear translocation; cell count: measured here: nuclei count (cytotoxicity indicator), at 2.08 µM; inhibition: at 2 µM, stronger effect = higher value, 0% TNFa-plus-vehicle, 100% no-TNFa wells
[7] = inhibitors of mutant huntingtin aggregation, primary screen, imaging, exon1htt(103Q)mCFP cells, high-content imaging (AID 483;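 active = visual image review flags a hit and inhibition of aggregation exceeds 20%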;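 also: compound exposure lasted 3 days before fixation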;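 as to nuclei count: percent of the per-plate median nuclei count of sample wells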); conditions: exon1htt(103Q)mCFP cell line, aggregate imaging, at 2 µM; inhibition of aggregation: stronger effect = higher value; nuclei count: measured here: cell count, toxicity
[8] = inhibitors of E-selectin induction by TNFa, primary screen, imaging, HUVEC, immunofluorescence, MLSMR starter and 10KST1 sets (AID 487;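 active = visually confirmed hit in the image check and inhibition above 20%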;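 as to inhibition: signal is fraction of cell area covered by stained E-selectin grains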;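 as to nuclei count: 100% = median nuclei count of all wells on the same plate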); conditions: HUVEC TNFalpha-induced E-selectin immunofluorescence imaging, at 2 µM; inhibition: stronger effect = higher value; nuclei count: measured here: cell number, toxicity
[9] = DUSP6 inhibitors restoring Erk phosphorylation by chemical complementation, primary imaging in DUSP6-transfected HeLa (AID 609;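 active = compounds giving at least 50% inhibition in the cell-based MKP-3 phosphatase rescue imaging test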;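 as to inhibition: phospho-Erk level distribution per well compared with pooled transfected vehicle control wells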); conditions: HeLa MKP-3 transfected, phospho-Erk imaging KS statistic, at 10 µM, cells stimulated with TPA for 15 min
[10] = molecular target: Dual specificity protein phosphatase 6 (Homo sapiens) (UniProt Q16828); test: as above; conditions: HeLa MKP-3 transfected, phospho-Erk imaging KS statistic; at 10 µM; stronger effect = higher value; cells stimulated with TPA for 15 min
[11] = molecular target: Voltage-gated potassium channel subunit beta-2 (Rattus norvegicus) (UniProt P62483); test: KvBeta enzyme negative modulators, primary screen, biochemical, NADPH fluorescence (AID 622;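 active = fluorescence slope higher than the sample average by over 3 SD, cut at about -0.22 in these data, passing the limit was not always enough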;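 also: slope of raw intensity against log time taken from 70 to 1610 s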); conditions: recombinant KvBeta, 4-cyanobenzaldehyde reduction, at 10 µM, stronger effect = higher value
[12] = molecular target: Voltage-gated potassium channel subunit beta-2 (Rattus norvegicus) (UniProt P62483); test: KvBeta positive modulators, primary screen, biochemical, NADPH fluorescence (AID 623); conditions: Recombinant KvBeta, NADPH fluorescence decrease slope, 10 min; at 10 µM; stronger effect = lower value;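 also: fluorescence intensity change per second fitted from 20 to 320 s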
[13] = molecular target: Alpha-2C adrenergic receptor (Homo sapiens) (UniProt P18825); test: modulators of alpha2C/GIRK thallium flux, primary screen, cell-based, HEK293 alpha2C/GIRK1/2 (AID 624;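 active = fluorescence slope after compound addition differing from the mean of all screened samples at 99.7% confidence, in either direction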;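 also: slope of fluorescence ratio to pre-addition baseline per second over 15 to 24 s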); conditions: thallium flux BTC fluorescence, at 10 µM, actives lie on both sides
[14] = inhibitors of Chlamydomonas gravitaxis, primary screen, whole organism, Chlamydomonas reinhardtii, WT vs cilia-less mutant, absorbance, 96-well (AID 463189;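 active = inhibition at or above 50% relative to wild type and mutant plate controls; inactive = inhibition below 50%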;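 also: 0% = wild type cc124 cells in DMSO and 100% = ciliumless bld1 mutant cells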); conditions: OD600 absorbance, 2 days, at 10 µM, stronger effect = higher value
[15] = inhibitors of Sendai virus-induced IRF3 signaling, primary screen, TLR/RLR signaling modifier project, cell-based, Sendai virus stimulus, luciferase, 10K MLSCN set (AID 602276;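 active = inhibition at or above 50% at 10 µM; inactive = inhibition below 50%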;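 also: firefly luciferase from ISG56 promoter only with Renilla not read in this screen; 0% = Sendai virus plus DMSO and 100% = medium plus DMSO without virus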); conditions: HEK293 RL24 IRF3 luciferase reporter, at 10 µM, stronger effect = higher value
[16] = inhibitors of poly I:C-induced TLR3 signaling, primary screen, cell-based, poly I:C stimulus, luciferase, 10K MLSCN set (AID 602277;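 active = inhibition of the reporter signal at or above 50%; inactive = inhibition below 50%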); conditions: HEK293-TLR3 RL24 IRF3 luciferase reporter, at 10 µM, stronger effect = higher value
[17] = molecular target: Muscarinic acetylcholine receptor M4 (Homo sapiens) (UniProt P08173); test: compounds altering M4/GIRK thallium flux, either direction, primary screen, M4 allosteric agonist project, cell-based, HEK293 M4/GIRK, BTC-AM (AID 625;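 active = fluorescence slope after compound addition differing from the mean of all tested samples at 99.7% confidence, mostly higher but some lower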;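 also: thallium influx through GIRK channels coupled to M4 in HEK293 cells with BTC-AM dye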); conditions: at 10 µM, actives lie on both sides
[18] = inhibitors of larval lipid processing in zebrafish, primary screen, whole organism, PED6 fluorescence, gall bladder and intestine (AID 686;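 active = a full or partial loss of lipid-probe fluorescence in the fish gall bladder, intestine or both, judged by eye; inactive = no fluorescence loss, or compound toxic to the fish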;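 also: larvae 5 to 7 days old with five fish per well; signal comes from phospholipase A2 cleavage of quenched PED6 carried via bile; overnight exposure to compound and PED6 before scoring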); conditions: Zebrafish larvae PED6 lipid processing, fluorescence scoring; screened at 20 µM (by protocol)
[19] = measured here: cell density z-score
[20] = measured here: nuclear c-Myc green intensity z-score
[21] = measured here: nuclear pErk red intensity z-score, stronger effect = higher value

Chain of Muscarinic acetylcholine receptor M4 (Homo sapiens) (P08173 whole entry, looked up): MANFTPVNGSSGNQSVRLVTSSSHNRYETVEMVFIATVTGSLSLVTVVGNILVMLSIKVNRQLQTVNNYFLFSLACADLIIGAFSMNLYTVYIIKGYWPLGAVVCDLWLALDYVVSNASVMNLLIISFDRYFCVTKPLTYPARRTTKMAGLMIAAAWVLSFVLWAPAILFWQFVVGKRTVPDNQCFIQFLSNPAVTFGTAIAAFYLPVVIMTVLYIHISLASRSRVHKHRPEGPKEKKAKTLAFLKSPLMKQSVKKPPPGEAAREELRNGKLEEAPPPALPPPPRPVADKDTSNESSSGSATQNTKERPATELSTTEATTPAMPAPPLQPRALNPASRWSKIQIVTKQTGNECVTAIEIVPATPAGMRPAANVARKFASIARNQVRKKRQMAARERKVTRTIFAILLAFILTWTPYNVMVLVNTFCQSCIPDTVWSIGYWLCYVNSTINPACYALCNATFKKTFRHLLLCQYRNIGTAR
Chain of Alpha-2C adrenergic receptor (Homo sapiens) (P18825 whole entry, looked up): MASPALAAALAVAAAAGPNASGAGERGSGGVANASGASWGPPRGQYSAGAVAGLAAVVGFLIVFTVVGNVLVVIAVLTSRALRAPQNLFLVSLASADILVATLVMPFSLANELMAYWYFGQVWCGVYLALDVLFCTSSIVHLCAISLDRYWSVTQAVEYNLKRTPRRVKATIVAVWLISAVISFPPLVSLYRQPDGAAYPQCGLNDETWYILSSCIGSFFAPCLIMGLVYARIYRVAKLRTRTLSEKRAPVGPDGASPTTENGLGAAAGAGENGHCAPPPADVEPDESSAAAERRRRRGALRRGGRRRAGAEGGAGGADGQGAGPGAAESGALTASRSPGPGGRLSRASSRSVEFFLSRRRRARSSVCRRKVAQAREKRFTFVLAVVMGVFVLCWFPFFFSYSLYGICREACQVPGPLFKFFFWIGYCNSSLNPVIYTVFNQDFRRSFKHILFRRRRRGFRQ
Chain of Dual specificity protein phosphatase 6 (Homo sapiens) (Q16828 whole entry, looked up): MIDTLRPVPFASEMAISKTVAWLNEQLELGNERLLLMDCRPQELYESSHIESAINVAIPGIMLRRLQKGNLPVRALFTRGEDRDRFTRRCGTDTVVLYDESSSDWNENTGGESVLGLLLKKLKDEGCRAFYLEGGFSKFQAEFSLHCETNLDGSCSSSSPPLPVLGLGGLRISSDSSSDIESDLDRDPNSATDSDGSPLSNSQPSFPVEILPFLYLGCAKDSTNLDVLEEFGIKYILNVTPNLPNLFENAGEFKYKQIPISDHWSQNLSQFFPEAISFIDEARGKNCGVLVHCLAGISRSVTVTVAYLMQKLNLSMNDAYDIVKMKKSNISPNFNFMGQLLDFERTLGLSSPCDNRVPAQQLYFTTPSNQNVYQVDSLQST
Chain of Solute carrier family 12 member 5 (Homo sapiens) (Q9H2X9 whole entry, looked up): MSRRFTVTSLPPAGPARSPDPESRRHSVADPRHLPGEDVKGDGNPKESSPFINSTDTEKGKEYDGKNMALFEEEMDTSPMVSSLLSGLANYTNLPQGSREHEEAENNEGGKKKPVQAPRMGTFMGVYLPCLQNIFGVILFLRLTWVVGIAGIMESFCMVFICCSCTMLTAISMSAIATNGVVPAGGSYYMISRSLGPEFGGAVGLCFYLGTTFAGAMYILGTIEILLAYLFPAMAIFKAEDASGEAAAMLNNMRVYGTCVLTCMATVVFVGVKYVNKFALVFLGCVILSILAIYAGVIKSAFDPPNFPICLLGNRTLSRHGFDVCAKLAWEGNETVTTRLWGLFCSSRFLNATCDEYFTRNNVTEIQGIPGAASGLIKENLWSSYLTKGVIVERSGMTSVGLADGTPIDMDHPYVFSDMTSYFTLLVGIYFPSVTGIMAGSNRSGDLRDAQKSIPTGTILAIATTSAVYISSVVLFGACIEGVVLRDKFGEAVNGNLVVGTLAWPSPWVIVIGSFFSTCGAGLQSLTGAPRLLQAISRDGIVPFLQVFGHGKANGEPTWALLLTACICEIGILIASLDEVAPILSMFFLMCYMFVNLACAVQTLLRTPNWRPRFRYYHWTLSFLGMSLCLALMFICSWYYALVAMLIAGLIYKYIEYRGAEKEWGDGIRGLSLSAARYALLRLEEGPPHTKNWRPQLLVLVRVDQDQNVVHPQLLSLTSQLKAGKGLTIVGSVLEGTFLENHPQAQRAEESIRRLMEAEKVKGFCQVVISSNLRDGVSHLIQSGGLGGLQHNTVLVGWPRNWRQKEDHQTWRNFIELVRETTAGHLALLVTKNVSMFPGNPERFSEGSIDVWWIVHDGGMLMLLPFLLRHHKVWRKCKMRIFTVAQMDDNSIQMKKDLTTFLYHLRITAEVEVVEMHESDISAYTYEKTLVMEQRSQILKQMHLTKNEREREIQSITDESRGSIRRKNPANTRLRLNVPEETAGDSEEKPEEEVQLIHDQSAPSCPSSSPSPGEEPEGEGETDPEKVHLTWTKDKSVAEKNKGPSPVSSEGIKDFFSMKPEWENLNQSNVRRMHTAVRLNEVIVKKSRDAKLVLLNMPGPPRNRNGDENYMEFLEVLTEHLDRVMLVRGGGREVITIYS
Chain of Voltage-gated potassium channel subunit beta-2 (Rattus norvegicus) (P62483 whole entry, looked up): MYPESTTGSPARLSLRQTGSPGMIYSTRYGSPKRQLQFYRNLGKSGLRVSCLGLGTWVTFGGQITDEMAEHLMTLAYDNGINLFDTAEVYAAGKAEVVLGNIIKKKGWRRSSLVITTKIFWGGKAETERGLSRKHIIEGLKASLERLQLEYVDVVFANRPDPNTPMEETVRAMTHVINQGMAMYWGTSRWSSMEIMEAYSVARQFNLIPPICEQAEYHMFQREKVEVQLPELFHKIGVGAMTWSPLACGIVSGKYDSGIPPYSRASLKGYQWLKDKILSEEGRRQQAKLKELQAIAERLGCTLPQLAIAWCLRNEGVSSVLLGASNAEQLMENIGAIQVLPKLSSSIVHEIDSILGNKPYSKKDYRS

In the case of `Cc1ccccc1-c1nc(CS(=O)(=O)CC(=O)N2CCc3ccccc3C2)c(C)o1`, the normalized thallium flux (PubChem AID 1714) was 0.00657 (inactive), the thallium flux rate (normalised fluorescence) [1] was 0.00685 (inactive) and the raw Tl+ flux slope (below DMSO = inhibition, above = activation) [2] was 0.0154 (active).

With `Cc1ccc(-c2noc(CN3CCN(Cc4ccccc4)CC3)n2)cc1` the normalised thallium flux (F/F0 slope) [3] was 0.0176 (inactive), the thallium flux rate (normalised fluorescence) [1] was 0.00768 (inactive) and the raw Tl+ flux slope (below DMSO = inhibition, above = activation) [2] was 0.0139 (inactive). The thallium flux slope [4] was 0.0101 (inactive).

With `CCOC(=O)c1ccccc1N1C(=O)C2Sc3[nH]c(=O)sc3C(/C=C/c3ccccc3)C2C1=O` (stereo not given) the normalised thallium flux (F/F0 slope) [3] was 0.00694 (inactive), the normalized thallium flux [5] was 0.0266 (active) and the thallium flux rate (normalised fluorescence) [1] was 0.00732 (inactive). The raw Tl+ flux slope (below DMSO = inhibition, above = activation) [2] was 0.00834 (active) and the thallium flux slope [4] was 0.0106 (inactive).

In the case of `C[C@@H](C(=O)Nc1ccc2ccccc2c1)[C@@H]1C[C@@]1(C)[C@@H](NC(=O)c1cccnc1)c1ccccc1`, the normalised thallium flux (F/F0 slope) [3] was 0.00785 (inactive), the normalized thallium flux [5] was 0.0226 (active) and the thallium flux rate (normalised fluorescence) [1] was 0.00775 (inactive). The raw Tl+ flux slope (below DMSO = inhibition, above = activation) [2] was 0.0135 (active) and the thallium flux slope [4] was 0.0098 (inactive).

For `CCC1CCCCN1c1nc(-c2ccncc2)nc2ccccc12` (stereo not given), the cell count [6] was 503, the inhibition [6] was 0.5% (inactive) and the inhibition of aggregation [7] was 7.3% (inactive). The nuclei count [7] was 91.9%, the inhibition [8] was 12.1% (inactive) and the nuclei count [8] was 126%. The z-score [9, 19] was 1.04, the z-score [9, 20] was -0.92 and the z-score [9, 21] was 0.299. The inhibition [10] was 14% (inactive), the fluorescence slope [11] was -0.391 (inactive) and the NADPH fluorescence slope [12] was -0.000148 (inactive). For the same compound, the slope [13] was 0.00736 (inactive), the inhibition [14] was 132% (active) and the inhibition [15] was 24.2% (inactive). For the same compound, the inhibition [16] was 30.3% (inactive).

For `c1ccc2[nH]c(-c3cscn3)nc2c1`, the cell count [6] was 587, the inhibition [6] was 2.5% (inactive) and the inhibition of aggregation [7] was -29.1% (inactive). The nuclei count [7] was 99.7%, the inhibition [8] was -51.2% (inactive) and the nuclei count [8] was 111%. The z-score [9, 19] was -1.12, the z-score [9, 20] was -0.0303 and the z-score [9, 21] was -0.292. The inhibition [10] was 1.38% (inactive), the fluorescence slope [11] was -0.491 (inactive) and the NADPH fluorescence slope [12] was -6.5e-05 (inactive). The slope [13] was 0.00525 (inactive), the inhibition [14] was 45% (inactive) and the inhibition [15] was -40.2% (inactive). The inhibition [16] was -133% (inactive).

With `C/C(=N\NC(=S)NC1CCCCC1)c1ccc(C)o1` the normalized thallium flux (PubChem AID 1714) was 0.0335 (active), the normalized thallium flux [5] was 0.0359 (inactive) and the thallium flux rate (normalised fluorescence) [1] was 0.017 (active). The raw Tl+ flux slope (below DMSO = inhibition, above = activation) [2] was 0.0406 (active).

With `CCCC(=O)N1c2ccccc2NC2=C(C(=O)CCC2)C1c1ccc(F)cc1` (stereo not given) the cell count [6] was 593, the inhibition [6] was -9.6% (inactive) and the inhibition of aggregation [7] was 3.9% (inactive). For the same compound, the nuclei count [7] was 124%, the inhibition [8] was -94.4% (inactive) and the nuclei count [8] was 123%. For the same compound, the fluorescence slope [11] was -0.574 (inactive), the NADPH fluorescence slope [12] was -1.5e-05 (inactive) and the slope [13] was 0.0063 (inactive). The normalised thallium flux (F/F0 slope) [3] was 0.0086 (inactive), the normalized thallium flux [5] was 0.0312 (inactive) and the thallium flux rate (normalised fluorescence) [1] was 0.0072 (inactive). The raw Tl+ flux slope (below DMSO = inhibition, above = activation) [2] was 0.0212 (inactive), the inhibition [15] was 8.4% (inactive) and the inhibition [16] was 23.4% (inactive).

With `Cn1c(=O)c2c(nc(NCc3ccc4c(c3)OCO4)n2Cc2ccccc2F)n(C)c1=O` the cell count [6] was 651, the inhibition [6] was -4.2% (inactive) and the inhibition of aggregation [7] was 37.8% (active). For the same compound, the nuclei count [7] was 50.9%, the inhibition [8] was -161% (inactive) and the nuclei count [8] was 126%. For the same compound, the z-score [9, 19] was -0.011, the z-score [9, 20] was -1.47 and the z-score [9, 21] was 0.345. For the same compound, the inhibition [10] was 1.9e-07% (inactive), the fluorescence slope [11] was -0.45 (inactive) and the NADPH fluorescence slope [12] was -0.000288 (inactive). The slope [13] was 0.00635 (inactive), the fluorescence slope [17] was 0.00703 (inactive) and the outcome [18] was “inactive”. For the same compound, the inhibition [14] was 38.3% (inactive), the inhibition [15] was -2.97% (inactive) and the inhibition [16] was 10.4% (inactive).

In the case of `CC(C)C(=O)N1CCN(c2nc(-c3ccccc3)c3c(c2C#N)CCCC3)CC1`, the cell count [6] was 615, the inhibition [6] was -2.8% (inactive) and the inhibition of aggregation [7] was 0.5% (inactive). For the same compound, the nuclei count [7] was 89.1%, the inhibition [8] was -17.1% (inactive) and the nuclei count [8] was 122%. It also gave a z-score [9, 19] of 0.333, a z-score [9, 20] of 0.332 and a z-score [9, 21] of -0.342. The inhibition [10] was -7.67% (inactive), the fluorescence slope [11] was -0.377 (inactive) and the NADPH fluorescence slope [12] was -9.2e-05 (inactive). The slope [13] was 0.0045 (inactive), the fluorescence slope [17] was 0.00499 (inactive) and the outcome [18] was “inactive”. The inhibition [14] was 5.67% (inactive), the inhibition [15] was -7.38% (inactive) and the inhibition [16] was 17.9% (inactive).

With `C1CNCCNCCNCCN1` the cell count [6] was 566, the inhibition [6] was -6.4% (inactive) and the inhibition of aggregation [7] was 12.4% (inactive). The nuclei count [7] was 109%, the inhibition [8] was -31.7% (inactive) and the nuclei count [8] was 105%. The z-score [9, 19] was -1.12, the z-score [9, 20] was -0.574 and the z-score [9, 21] was 0.0503. The inhibition [10] was 10.2% (inactive), the fluorescence slope [11] was -0.481 (inactive) and the NADPH fluorescence slope [12] was -4.4e-05 (inactive). For the same compound, the slope [13] was 0.00519 (inactive), the inhibition [14] was 1.09% (inactive) and the inhibition [15] was 13.2% (inactive). For the same compound, the inhibition [16] was 41.9% (inactive).

For `CCN(CC)C(=O)c1sc2nc(-c3cccs3)cc(-c3cccs3)c2c1N`, the cell count [6] was 443, the inhibition [6] was -1.7% (inactive) and the inhibition of aggregation [7] was 0.6% (inactive). The nuclei count [7] was 90%, the inhibition [8] was -166% (inactive) and the nuclei count [8] was 121%. The z-score [9, 19] was 1.5, the z-score [9, 20] was -1.58 and the z-score [9, 21] was -0.775. For the same compound, the inhibition [10] was 9.61% (inactive), the fluorescence slope [11] was 1.5e-14 (active) and the NADPH fluorescence slope [12] was 0 (inactive). For the same compound, the slope [13] was 0.00378 (inactive), the fluorescence slope [17] was -0.00241 (active) and the outcome [18] was “active; no signal in gallbladder and intestine”. The inhibition [14] was 15.5% (inactive), the inhibition [15] was 20.8% (inactive) and the inhibition [16] was 23.7% (inactive).

With `COc1ccc(CNc2oc(COc3ccccc3Cl)nc2C#N)cc1` the cell count [6] was 436, the inhibition [6] was -2.2% (inactive) and the inhibition of aggregation [7] was 21.3% (inactive). For the same compound, the nuclei count [7] was 81.6%, the inhibition [8] was -70.3% (inactive) and the nuclei count [8] was 126%. It also gave a z-score [9, 19] of -0.4, a z-score [9, 20] of 0.197 and a z-score [9, 21] of -0.0244. For the same compound, the inhibition [10] was 3.5% (inactive), the fluorescence slope [11] was -0.551 (inactive) and the NADPH fluorescence slope [12] was -9.3e-05 (inactive). The slope [13] was 0.00797 (inactive), the fluorescence slope [17] was 0.0036 (inactive) and the inhibition [14] was 31.6% (inactive). For the same compound, the inhibition [15] was 7.08% (inactive) and the inhibition [16] was 6.46% (inactive).
